# Compound activity (PubChem BioAssay)
# This is a sample that favours compounds with a hit; in the whole collection about 14% have one here.
# USP17 inh: blocks human USP17 ubiquitin-rhodamine cleavage; hit rate 6.5% among 47,000; purified USP17, Ub-rhodamine cleavage fluorescence, 3 h; A8MUK1; inhibition, % at 50 µM; AID 1645855
# Target sequence (A8MUK1 whole entry, looked up): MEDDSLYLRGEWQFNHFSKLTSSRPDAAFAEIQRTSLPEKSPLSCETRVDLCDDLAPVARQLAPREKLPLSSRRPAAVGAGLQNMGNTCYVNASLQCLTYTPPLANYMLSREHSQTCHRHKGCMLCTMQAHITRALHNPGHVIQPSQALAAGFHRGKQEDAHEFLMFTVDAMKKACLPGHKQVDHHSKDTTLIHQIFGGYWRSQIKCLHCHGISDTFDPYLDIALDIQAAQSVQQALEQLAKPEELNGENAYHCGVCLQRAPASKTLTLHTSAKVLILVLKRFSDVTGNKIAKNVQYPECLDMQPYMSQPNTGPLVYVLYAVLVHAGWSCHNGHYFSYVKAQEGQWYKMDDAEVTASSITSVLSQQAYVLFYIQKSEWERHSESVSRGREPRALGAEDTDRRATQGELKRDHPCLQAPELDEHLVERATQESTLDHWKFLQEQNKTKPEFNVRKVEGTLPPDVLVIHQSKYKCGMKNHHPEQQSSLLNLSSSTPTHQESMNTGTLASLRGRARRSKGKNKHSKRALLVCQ
# USP30 inh: inhibitors of human USP30 deubiquitinase. purified USP30, Ub-rhodamine cleavage fluorescence. inhibition, % at 25 µM. hit rate 5.3% among 47,000. AID 1645860
# USP8 block: blocks human USP8 ubiquitin-rhodamine cleavage | hit rate 4.2% among 47,000 | purified USP8, Ub-rhodamine cleavage fluorescence, 30 min | P40818 | inhibition, % at 20 µM
# USP28 block: blocks human USP28 ubiquitin-rhodamine cleavage. purified USP28, Ub-rhodamine cleavage fluorescence, 30 min. hit rate 3% among 47,000. inhibition, % at 25 µM. AID 1645857
# USP10 block: inhibitors of human USP10 deubiquitinase | inhibition, % at 20 µM | purified USP10, Ub-rhodamine fluorescence, 60 min | hit rate 1.1% among 47,000
# Hits are given with their value; – = inactive; · = no result shown. No stated cut-off is given here; in the data, active means inhibition above about 30%; inactive means the rest.
SMILES,USP17 inh,USP30 inh,USP8 block,USP28 block,USP10 block
CCOCCCNC(=O)c1cc2c(=O)n3ccccc3nc2n1Cc1ccccc1,–,–,–,–,–
C=C1CCC[C@]2(C)C[C@H]3OC(=O)[C@H](CNCCc4ccccc4OC)C3CC12 (some centres not stated),–,47,–,–,–
c1cc(-c2noc(C3CCCO3)n2)ccc1-c1csc(C2CC2)n1 (configuration not stated),–,–,–,40.4,–
Cc1nc(SCC(=O)Nc2ccc(Cl)c(Cl)c2)c2oc3ccccc3c2n1,–,–,–,–,–
O=C(Oc1cc(O)cc2c1C[C@@H](OC(=O)c1cc(O)c(O)c(O)c1)[C@@H](c1cc(O)c(O)c(O)c1)O2)c1cc(O)c(O)c(O)c1,77,–,–,78,–
Cn1c(=O)[nH]c(=O)c2c1nc(NCc1ccco1)n2CCO,–,–,–,–,–
CN(C)CCN1C(=O)C(O)=C(C(=O)c2cc3ccccc3o2)C1c1cccs1 (configuration not stated),–,–,–,–,–
Cc1onc(C(C)C)c1C(=O)N1CCOC(c2cccc(-c3cncnc3)n2)C1 (configuration not stated),–,–,–,–,–
CCCn1nnc2cc(S(=O)(=O)N3CCCCC3C(=O)O)ccc21 (configuration not stated),–,–,–,–,–
COc1ccc(OC)c(C(=O)CSc2nc3nc(C)c(Br)cc3[nH]2)c1,50,–,–,–,–
CCCc1ccc(S(=O)(=O)Nc2ccccc2F)cc1,–,31.7,–,–,–
Cc1ccc2nc(NC(=O)CN3CCC(C(N)=O)CC3)sc2c1,–,–,–,–,–
O=C(NCc1ccccc1)C1CCN(c2cncnc2N2CCOCC2)CC1,–,–,–,–,–
Cc1ccc(S(=O)(=O)Nc2ccc(NC(=O)CC3OC(=O)c4ccccc43)cc2)cc1[N+](=O)[O-] (configuration not stated),–,–,–,–,–
CNc1cncc(C2CCN(C(=O)c3ccn(C)n3)CC2)n1,–,–,–,–,–
Cc1ccc(NC(=O)c2cc(N3CCOCC3)ccn2)cc1,–,–,–,–,–
O=C(Nc1cccc(F)c1)c1ccc(N2CCCCS2(=O)=O)cc1Cl,–,–,–,33,–
Cc1ccc(NC(=O)c2ccc(N3CCOCC3)nn2)cc1F,71,–,–,–,–
O=C(NCc1ccccc1)N1CCn2cccc2C1c1ccc(Cl)cc1 (configuration not stated),–,–,–,–,–
O=C1CC(c2ccccc2)n2nc(NC(=O)c3ccccc3F)nc2N1 (configuration not stated),–,–,44,–,–
COC(=O)c1c(C)nn(C)c1-c1ccno1,–,30.8,–,–,–
O=C(NCc1ccco1)c1ccc(Cn2c(SCc3ccccc3)nc3ccncc32)cc1,88,74,35,72,–
O=C(c1c(F)cccc1F)N1CCC(c2nc(-c3ccncc3)no2)CC1,–,–,–,–,–
O=C(CCCCn1c(=O)[nH]c2ccccc2c1=O)Nc1cccc(Cl)c1,79.7,–,81.4,–,–
O=C(Cc1ccc(Cl)cc1)Nc1cc(-c2ccccn2)no1,40.4,–,–,–,–
SMILES,USP17 inh,USP30 inh,USP8 block,USP28 block,USP10 block
C[C@H]1O[C@@H](c2cccc(F)c2)C[C@@](O)(CNC(=O)c2ccccn2)[C@@H]1O,–,–,–,–,–
Cc1cccc(-c2nnn3c2nc(NCC2CCCO2)c2ccccc23)c1 (configuration not stated),58,66,67,–,–
O=c1[nH]c(C2CCN(S(=O)(=O)c3ccc(S(=O)(=O)NC4CCCCC4)cc3)CC2)nc2c1nnn2Cc1c(F)cccc1Cl,–,59,–,55,45
Cc1cccc(NC(=O)c2cnc3sc4c(n3c2=O)CCCC4)c1C,–,–,–,–,–
O=C(c1cnc2[nH][nH]c(=O)c2c1)c1cc(Cl)cc(Cl)c1O,89,46,94,55,87
Cc1cc(C(=O)N[C@H]2[C@H](O)[C@H](O)C[C@@H]2c2ccc(C(F)(F)F)nc2)c(C)o1,–,–,–,–,–
COc1cccc(N2CCN(C(=O)CCNS(=O)(=O)c3ccc4c(c3)CCC(=O)N4)CC2)c1,58,–,–,–,–
NC(=O)c1nc(-c2cccnc2)nc2c1[nH]c(=O)n2-c1ccc2c(c1)OCO2,46,–,53,53,–
COc1cccc(/C=C/C(=O)Nc2ccc(N3CCOCC3)cc2)c1OC,30.4,–,–,59.6,–
CC(C)C(NS(=O)(=O)c1ccccc1)C(=O)OCC(=O)Nc1ccc2c(c1)OCO2 (configuration not stated),–,–,–,–,–
O=C(Cn1cc(-c2nc(C3CC3)no2)ccc1=O)Nc1ccccc1,48.8,–,–,–,–
O=C(Cc1ccc(-n2c(=O)c3ccccc3n(Cc3cccc([N+](=O)[O-])c3)c2=O)cc1)NC1CCCC1,–,–,–,–,36
COc1ccc(S(=O)(=O)c2cnc3cc(OC)c(OC)cc3c2NCc2ccccc2)cc1,–,–,–,–,–
Nc1nc(N2CCN(c3ccc(Cl)cc3)CC2)c2[nH]cnc2n1,41.6,–,–,–,–
Fc1ccc(N2CCN(c3ncnc4nc[nH]c34)CC2)cc1,–,–,–,–,–
Cc1ccc(Cn2c(C(=O)O)c(CNCc3cccc(Cl)c3)c3ccc(C)cc32)cc1,–,43,–,33,–
CS(=O)(=O)Nc1cccc(C(=O)Nc2ccccc2-c2ccccc2)c1,–,–,–,–,–
CCOC(=O)c1cc2c(ccn2C)n1CC(=O)N(Cc1ccccc1)c1ccc(F)cc1,–,–,38.7,–,–
Cc1ccc(-n2nnc3c(=O)n(CC(=O)Nc4cc(C)on4)cnc32)cc1,32,–,–,–,–
CSc1nc2nc(C)c(C/C=C/c3ccccc3)c(=O)n2[nH]1,·,40,–,–,–
CC(NC(=O)c1cn(C)nc1S(=O)(=O)N1CCCCC1)c1ccc(F)cc1 (configuration not stated),–,–,–,–,–
CC(C)=CCC[C@](C)(O)[C@H]1CC[C@]2(C)[C@@H]1CC[C@@H]1[C@@]3(C)CCC(=O)C(C)(C)[C@@H]3CC[C@]12C,–,–,–,–,–
Cc1ccc(-c2nnc(-n3ncc(C#N)c3N)c3ccccc23)cc1C,62,–,–,–,–
CC(=O)c1sc2scc(C)c2c1C,–,·,–,·,–
CCn1c(Cn2cccn2)nc2cc(NC(=O)C3CCCCC3)ccc21,–,–,–,37.6,–
C[C@@]12C[C@H]3CN(C(=O)c4cccc(-c5cncnc5)n4)[C@@H]1CCCC[C@@H]2N3,–,–,–,–,–
CCN1CCN(C(=O)c2cc(C)n3nc(-c4ccccn4)cc3n2)CC1,–,–,–,–,–
COc1cc(NC(=O)c2ccco2)c(C(=O)OCC(=O)c2c[nH]c3ccccc23)cc1OC,–,–,43.6,–,–
O=C(C1CCCN(S(=O)(=O)N2CCOCC2)C1)N1CCN(C2CCCCC2)CC1 (configuration not stated),–,–,–,–,–
